Source: PubChem BioAssay (National Center for Advancing Translational Sciences (NCATS))
MCF10A rereplic – DNA re-replication induction in MCF 10a cells | MCF 10A DNA re-replication, Hoechst nuclear intensity, 48 h | Potency, µM (titrated, usually from 46.1 µM), without a hit: top-dose activity, positive = re-replication, usual class: activators | actives 2.9% (n = 350,000); note: % of control where 0% means no effect; nearly all actives have a fitted effect of over 50% in size
Gal4-VP16 FLuc – Gal4-VP16 reporter inhibition counter-screen; actives 3.5% (n = 310,000); Drosophila S2 Gal4-VP16 UAS-luciferase, luminescence, 20 h; Potency, µM (top dose mostly 53.6 µM), inactives show at the highest dose activity, negative = inhibition, usual class: inhibitors; AID 2546;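 note: Gal4-VP16 expression switched on by copper sulfate through the metallothionein promoter; % is set by controls: 0 for no effect and ±100 for the full control effect; nearly all actives have a fitted effect of over 50% in size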
RORgamma inh – blocks mouse ROR gamma transcriptional activity | Drosophila S2 Gal4-RORgamma UAS-luciferase reporter, 20 h | Potency, µM (highest dose often 53.6 µM), for the others: top-dose activity change, negative = inhibition, usual class: inhibitors | actives 5.4% (n = 310,000) | AID 2551 | P51450; note: % is set by controls: 0 for no effect and ±100 for the full control effect; nearly all actives have a fitted effect of over 60% in size
Target sequence (P51450 whole entry, looked up, the tested form may be a part): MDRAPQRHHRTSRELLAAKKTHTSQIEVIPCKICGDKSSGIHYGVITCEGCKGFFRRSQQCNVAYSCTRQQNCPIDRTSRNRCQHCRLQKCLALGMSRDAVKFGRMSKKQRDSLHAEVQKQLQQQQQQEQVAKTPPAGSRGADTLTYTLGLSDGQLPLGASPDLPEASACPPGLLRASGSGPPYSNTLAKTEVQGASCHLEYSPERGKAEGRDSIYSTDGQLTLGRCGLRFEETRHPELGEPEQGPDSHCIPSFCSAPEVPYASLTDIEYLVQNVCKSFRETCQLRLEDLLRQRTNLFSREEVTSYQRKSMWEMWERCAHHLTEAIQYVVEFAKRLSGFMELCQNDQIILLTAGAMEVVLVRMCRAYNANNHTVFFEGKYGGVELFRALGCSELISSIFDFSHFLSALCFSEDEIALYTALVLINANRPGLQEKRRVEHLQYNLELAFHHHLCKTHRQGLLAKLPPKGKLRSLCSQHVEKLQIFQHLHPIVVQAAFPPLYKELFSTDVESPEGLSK
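Stable Schneider cell line, Gal4 DNA-binding domain fused to ROR gamma, UAS-luciferase. Cmpd 1 hr RT → CuSO4 700 uM final → 20 hr RT → luciferase reagent 10 min → luminescence.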
SW480 rerep – DNA re-replication induction in SW480 cells. SW480 DNA re-replication, Hoechst DNA content imaging, 48 h. Potency, µM (series often up to 46.1 µM), inactives show at the top dose re-replication activation, most hits filed as activators. actives 1.8% (n = 340,000). AID 624297; note: % of control where 0% means no effect; nearly all actives have a fitted effect of over 55% in size
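DNA re-replication was detected as more nuclei of elevated Hoechst intensity after 48 hr exposure to compound (23 nL pinned per well of 250 cells).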
ELG1 DNA repair – ELG1-dependent DNA repair inhibition; HEK293T ELG1-luciferase reporter, luminescence, 16 h; DNA damage induced by 5-fluorouridine; Potency, µM (series often up to 46.1 µM), without a hit: at the top dose activity change, negative = inhibition, actives largely listed as inhibitors; actives 2.3% (n = 330,000); note: % is set by controls: 0 for no effect and ±100 for the full control effect; nearly all actives have a fitted effect of over 55% in size
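Reporter activity after DNA damage by 5-fluorouridine is monitored. Compound-treated cells incubate 16 hr at 37 °C, then ONE-Glo is added for 30 min before luminescence reading.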
* = called active by the depositor; ? = inconclusive; / = no result given; [ ] = dose if it differs, or a comment. Sampled rows, rich in hits. Any-hit rate of the full collection: about 10%. Calls come from the whole dose curve; as a rule, active = well fitted curve in the direction sought with a large enough effect; inconclusive = small, poorly fitted or top-dose-only effect, or another doubt; inactive = no such curve, though single readings can be large; an effect the other way counts as inactive or inconclusive. Potency is the fitted concentration of half-maximal effect.

SMILES	MCF10A rereplic	Gal4-VP16 FLuc	RORgamma inh	SW480 rerep	ELG1 DNA repair
COc1cc(-c2nc3ccc(C)cn3c2Nc2ccc3c(c2)OCCO3)ccc1O	20.6µM*	-0.5%	-22.3%	7.6%	8.0%
CC(=O)OC1C(N2CCCCC2)c2c(ccc(/C=C/C(=O)N3CCCCC3)c2O)OC1(C)C (centres undefined)	-8.5%	1.26µM*	?	1.7%	14.8%
CCn1c(CN2CCN(c3ccc(Cl)cc3)CC2)nc2ccccc21	11.8%	8.91µM*	10µM*	-6.9%	?
CC(C)CCNC(=S)Nc1ccc(Br)cc1	?	10µM*	3.55µM*	32.6%	?
COc1cc(C(=O)N2CCCc3ccccc32)c([N+](=O)[O-])cc1OC	16.4µM*	-1.4%	5.8%	-3.5%	-2.1%
N#Cc1c(-c2ccc(F)cc2)cc(-c2cccs2)nc1SCC(=O)O	23.1µM*	0.5%	6.0%	?	-16.8%
O=C(NCCCO)C(=O)NCc1ccccn1	-6.8%	-9.3%	32.5%	2.0%	15.2%
Cc1cc(Nc2ccccc2)n2nc(C)c(-c3ccccc3)c2n1	-0.2%	3.6%	12.9%	?	-12.2%
CCN(C(=O)c1cc2c(=O)[nH]c3ccc(C)cc3c2s1)c1ccc(F)cc1	16.4µM*	?	-41.4%	?	-8.0%
COc1cccc(N2CCN(C(=S)Nc3ccccc3OC)CC2)c1	0.9%	5.8%	-15.1%	0.6%	-27.3%
Cc1nnc(NC(=O)CSc2cn(Cc3ccccc3)c3ccccc23)s1	10.5%	-18.1%	11.2µM*	0.4%	0.9%
COc1cc(C(=O)N2CCN(c3ccccc3OC)CC2)c([N+](=O)[O-])cc1OC	23.2%	-0.4%	-18.1%	?	-8.3%
O=C(CSC(=S)N1CCOCC1)Nc1nccs1	-2.5%	-6.2%	-0.4%	-23.1%	-0.1%
COc1ccc2c(CCNC(=O)/C=C/c3ccc(OC)c(OC)c3)c[nH]c2c1	?	-5.8%	-3.6%	?	23.1µM*
O=C(N/N=C/C=C\c1ccccc1[N+](=O)[O-])c1ccncc1	-2.6%	?	10µM*	2.7%	19.9%
Cc1[nH][nH]c(=O)c1C(c1c(C)[nH][nH]c1=O)c1cn(Cc2ccc(Cl)c(Cl)c2)c2ccccc12	?	?	-28.6%	9.2µM*	?
COc1ccc(NS(=O)(=O)c2cc(NC(=O)Cc3cccs3)ccc2C)cc1	16.4µM*	-18.0%	2.8%	?	?
Cc1nc2ccc([N+](=O)[O-])cc2c(=O)n1Cc1ccccc1Br	21.0%	-2.6%	-15.3%	-2.3%[9.22 µM]	11.1%
O=C(O)c1cccc(CSc2nnc(-c3ccc(Cl)cc3)o2)c1	6.0%	0.794µM*	?	-3.4%	27.6%
CCOC(=O)c1c(NC(=O)c2cccc(N3C(=O)CCC3=O)c2)sc(C)c1C	13.7%	9.6%	?	-4.5%	?
Cc1ccc(C(=O)N/C(=C\c2ccccc2)C(=O)NCc2ccncc2)cc1	9.9%	-11.5%	-14.4%	15.6%	1.84µM*
Cc1ccccc1NC(=O)Cn1nnc(C(=O)NCc2ccco2)c1N	?	5.9%	-5.6%	14.6µM*	-24.1%
Cc1cc(/C=C2/SC(=S)N(c3ccc([N+](=O)[O-])cc3)C2=O)c(C)n1-c1cccnc1	3.7%	0.891µM*	3.16µM*	-696.8%	-10.8%
CC(C)c1ccc(C(N)=S)cc1	-3.7%	17.8µM*	3.98µM*	-0.4%	?
COc1ccc(NCc2nc3ccccc3n2CCOc2ccccc2)cc1	?	-15.0%	15.8µM*	2.2%	?
SMILES	MCF10A rereplic	Gal4-VP16 FLuc	RORgamma inh	SW480 rerep	ELG1 DNA repair
Cc1cc(C)n2nc(SCCOc3ccccc3)nc2n1	9.5%	5.2%	16.1%	-5.4%	19.4%
COc1cccc(/C=C2\SC(=S)N(CCCC(=O)Nc3cc(C)on3)C2=O)c1	10.1%	1.41µM*	2.82µM*	2.0%	2.3%
C/C(=N\NC(=O)c1ccc2c(c1)OCO2)c1ccco1	3.4%	?	?	-6.5%	?
COc1cc(C(=O)NNC(=O)c2ccc3c(c2)OCCO3)cc(OC)c1OC	-0.3%	/	/	-4.3%	-20.1%
Cn1c(=O)n(C)c2cc([N+](=O)[O-])c(N3CCN(S(=O)(=O)c4ccccc4)CC3)cc21	19.1%	-5.3%	?	0.1%	11.6µM*
Cc1ccc(C[C@H](C(=O)O)N2C(=O)c3ccc(C(=O)O)cc3C2=O)cc1	/	-1.9%	21.0%	/	/
COC(=O)C1=C(C)N(Cc2ccccc2)C(=NCCCCO)N[C@H]1CCc1ccccc1	5.2%	-1.9%	-2.4%	0.8%	7.6%
CN(C)c1ccc(C(=O)N/N=C/c2cc(Br)cc(Br)c2O)cc1	2.2%	5.62µM*	2.82µM*	-135.4%	?
COc1ccc2[nH]c(=O)c(CN(C(=O)c3cccnc3)c3ccc(C)cc3C)cc2c1	1.1%	-10.0%	37.8%	-8.4%	-8.0%
CCC(=O)Nc1nc(C)c(-c2csc(Nc3ccc(C(=O)O)cc3)n2)s1	12.4%	-2.4%	24.2%	5.5%	0.5%
CCN1CCN=C1Nc1ccccc1	23.0%	/	/	-10.9%	?
O=C(Nc1cccnc1)c1sc(Nc2ccccc2)nc1-c1ccccc1	16.4µM*	-13.0%	?	13.2%	?
Cc1ccc(S(=O)(=O)N(C)C[C@@H]2Oc3ccc(NC(=O)CCC(F)(F)F)cc3CC(=O)N([C@@H](C)CO)C[C@@H]2C)cc1	3.66µM*	/	/	3.66µM*	-0.2%
CN1CCC(=O)N([C@H](COc2ccccc2)Cc2ccccc2)CC1	-6.8%	-7.8%	-9.5%	1.6%	?
CCOC(=O)c1c(-c2ccc(OC)cc2)csc1NC(=O)CSc1ncnc2sccc12	16.4µM*	-4.9%	-4.5%[10 µM]	-112.7%	?
CC(C)COCc1ccc(O)c2ncccc12	29.9%	1µM*	0.708µM*	?	20.6µM*
CCn1c(SCC(=O)N(C)CC(=O)Nc2cccc(OC)c2)nnc1-c1ccco1	-1.3%	/	/	0.3%	-18.3%
Cc1nc(-c2ccccc2)sc1C(=O)O	-14.4%	-16.9%	-32.9%	-18.2%	?
CCOc1cc(N2CCOCC2)c(OCC)cc1NC(=O)c1ccc(OCc2c(C)noc2C)c(OC)c1	0.3%	-15.5%	-6.6%	-2.2%	5.8µM*
Cc1ccc(C(C(=O)NCc2ccccc2)N(Cc2ccco2)C(=O)c2snc(C(N)=O)c2N)o1 (centres undefined)	?	17.6%	44.3%	-0.7%	?
